Data on 57 molecules can be found in PubChem BioAssay (NCATS).

For assay [1], the target named is Voltage-gated inwardly rectifying potassium channel KCNH2 (Homo sapiens) (UniProt Q12809). The experiment in a line: qHTS Assay for Small Molecule Inhibitors of the Human hERG Channel Activity (AID 588834).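 Note: lower thallium flux fluorescence means stronger hERG block; nearly all actives have a fitted effect of over 50% in size.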 Note: potency is the fitted concentration of half-maximal effect. The essentials: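 Kinetic FDSS fluorescence; U2OS + hERG BacMam (~100 virus particles/cell); FluxOR Tl+ flux; ~10 min cpd; AC50 (Hill).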
Chain of Voltage-gated inwardly rectifying potassium channel KCNH2 (Homo sapiens) (Q12809 whole entry, looked up): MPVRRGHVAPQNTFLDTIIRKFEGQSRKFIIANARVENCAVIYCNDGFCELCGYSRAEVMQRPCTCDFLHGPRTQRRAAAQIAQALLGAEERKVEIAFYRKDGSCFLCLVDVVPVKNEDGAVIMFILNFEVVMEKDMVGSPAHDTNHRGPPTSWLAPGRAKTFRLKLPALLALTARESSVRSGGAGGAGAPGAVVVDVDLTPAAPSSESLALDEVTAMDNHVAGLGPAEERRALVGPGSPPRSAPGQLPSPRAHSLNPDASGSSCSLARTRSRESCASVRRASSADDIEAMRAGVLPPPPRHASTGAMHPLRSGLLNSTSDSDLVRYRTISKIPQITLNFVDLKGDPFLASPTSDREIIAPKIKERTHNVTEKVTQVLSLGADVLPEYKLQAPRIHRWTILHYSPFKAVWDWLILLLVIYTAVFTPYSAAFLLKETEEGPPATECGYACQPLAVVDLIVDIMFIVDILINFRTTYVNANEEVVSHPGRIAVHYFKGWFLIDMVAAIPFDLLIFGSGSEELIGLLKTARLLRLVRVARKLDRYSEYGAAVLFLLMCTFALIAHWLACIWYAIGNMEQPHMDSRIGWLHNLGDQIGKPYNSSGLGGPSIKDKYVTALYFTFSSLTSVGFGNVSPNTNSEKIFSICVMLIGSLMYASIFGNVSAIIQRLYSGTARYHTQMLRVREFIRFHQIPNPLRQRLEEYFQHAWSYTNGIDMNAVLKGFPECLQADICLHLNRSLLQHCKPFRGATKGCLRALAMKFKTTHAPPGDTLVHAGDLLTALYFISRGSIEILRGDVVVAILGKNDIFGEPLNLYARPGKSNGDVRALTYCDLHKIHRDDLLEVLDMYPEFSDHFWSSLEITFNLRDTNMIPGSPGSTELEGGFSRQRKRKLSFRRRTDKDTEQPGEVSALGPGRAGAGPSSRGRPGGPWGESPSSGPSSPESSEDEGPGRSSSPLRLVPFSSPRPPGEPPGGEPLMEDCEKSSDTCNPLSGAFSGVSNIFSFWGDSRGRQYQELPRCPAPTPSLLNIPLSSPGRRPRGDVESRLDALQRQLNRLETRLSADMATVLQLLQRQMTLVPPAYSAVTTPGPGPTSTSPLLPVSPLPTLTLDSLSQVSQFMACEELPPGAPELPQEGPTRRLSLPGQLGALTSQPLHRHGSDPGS
For orientation: In qHTS, concentration-response curves come from the screen itself.

Assay [2] in a line: S16 Schwann cell PMP22 intronic element firefly luciferase assay (AID 624032). Note: series mostly up to about 58 µM; nearly all actives have a fitted effect of over 30% in size. The essentials: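 Luciferase reporter of PMP22 intronic-element expression in stably transfected S16 rat Schwann cells, read by ONE-Glo luminescence after 24 h compound exposure at 37 C. Activity scaled between DMSO (0%) and positive-control PTC124; concentration-effect curves quality-classified.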

The nature of assay [3]: S16 Schwann cell viability assay (CellTiter-Glo assay) (AID 624031).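 Note: cellular ATP luminescence as a viability measure; series mostly up to about 58 µM; nearly all actives have a fitted effect of over 70% in size.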 Put shortly: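 Luminescent ATP read-out (CellTiter-Glo) after 24 h compound exposure of native S16 rat Schwann cells at 37 °C. Signals were normalized between cell-free wells and DMSO-treated cells, set as 0% activity.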
In general terms: Cellular ATP, detected with luciferase, serves as a proxy for viable cell number.

The target of assay [4] is Luciferin 4-monooxygenase (Photinus pyralis) (UniProt P08659). The experiment in a line: Biochemical firefly luciferase enzyme assay for NPC (AID 624030). Note: nearly all actives have a fitted effect of over 70% in size. Note: potency is the fitted concentration of half-maximal effect. The essentials: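 Direct inhibition of firefly luciferase enzyme (10 nM final, 50 mM Tris Acetate) assessed by luminescence within 5 minutes. Percent activity scaled between DMSO and PTC124 positive control, with concentration-effect curves classified by fit quality and response.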
Chain of Luciferin 4-monooxygenase (Photinus pyralis) (P08659 whole entry, looked up): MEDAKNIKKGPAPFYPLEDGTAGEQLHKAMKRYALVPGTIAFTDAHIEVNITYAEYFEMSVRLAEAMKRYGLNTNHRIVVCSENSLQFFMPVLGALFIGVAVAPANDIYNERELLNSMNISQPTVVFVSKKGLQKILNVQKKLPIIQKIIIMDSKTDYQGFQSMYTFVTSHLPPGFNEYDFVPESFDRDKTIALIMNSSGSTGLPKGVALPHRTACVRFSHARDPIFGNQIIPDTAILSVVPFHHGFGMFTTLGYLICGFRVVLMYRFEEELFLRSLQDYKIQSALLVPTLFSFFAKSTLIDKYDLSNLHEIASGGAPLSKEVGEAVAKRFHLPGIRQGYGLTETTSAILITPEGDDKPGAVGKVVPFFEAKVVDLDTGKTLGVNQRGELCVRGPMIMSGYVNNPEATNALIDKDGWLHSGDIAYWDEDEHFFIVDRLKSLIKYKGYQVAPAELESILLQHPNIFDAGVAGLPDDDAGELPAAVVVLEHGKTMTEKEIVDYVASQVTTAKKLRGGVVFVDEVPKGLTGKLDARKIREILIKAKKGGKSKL

Structures are written as SMILES. Records with an inconclusive call do not appear. A call without a number means that no potency is given here. Active and inactive are the calls of the source. Calls come from the whole dose curve; as a rule, active = well fitted curve in the direction sought with a large enough effect; inconclusive = small, poorly fitted or top-dose-only effect, or another doubt; inactive = no such curve, though single readings can be large; an effect the other way counts as inactive or inconclusive.

For the molecule `CN1CCCN=C1COC(=O)C(O)(c1ccccc1)C1CCCCC1` (stereo unspecified), the Potency in assay [1] is 2.82 µM (active). Further, the Potency result in assay [2] is “inactive”.

Take `O=S1(=O)OC(c2ccc(O)cc2)(c2ccc(O)cc2)c2ccccc21`: in assay [1], the Potency entry is “inactive”. Also, in assay [3], the outcome was inactive.

On to `COc1ccccc1Oc1c(NS(=O)(=O)c2ccc(C(C)(C)C)cc2)nc(-c2ncccn2)nc1OCCO`, for which the Potency result in assay [1] and in assay [2] was “inactive” throughout.

Turning to `O=C1c2ccccc2C(=O)C1c1ccc(Br)cc1`, in assay [1], the Potency result was “inactive”. Besides, in assay [3], the result was inactive.

For the molecule `CCN(CC)S(=O)(=O)c1ccc(C(=O)O)cc1`, the Potency entry in assay [1] is “inactive”. Moreover, the outcome in assay [3] was inactive.

In the case of `CC(O)CCCCn1c(=O)c2c(ncn2C)n(C)c1=O` (stereo unspecified), the Potency result in assay [1] was “inactive”. The molecule was classed as inactive in assay [3].

With `Cc1cccc(C(=O)O)c1O`, the Potency result in assay [1] and in assay [2] was “inactive” each time.

In the case of `CCc1cccc(CC)c1NC(=O)CN(CC(=O)O)CC(=O)O`, the Potency result in assay [1] and in assay [2] was “inactive” each time. The outcome in assay [3] was inactive.

For the molecule `CC1CCc2cc(F)cc3c(=O)c(C(=O)O)cn1c23` (stereo unspecified), in assay [1], the Potency entry is “inactive”. Moreover, in assay [3], the result was inactive.

Regarding `COc1ccc2cc(CCC(C)=O)ccc2c1`, the Potency entry in assay [1] is “inactive”. Also, the result in assay [3] was inactive.

With `O=C(O)c1ccc[n+]([O-])c1`, the Potency entry in assay [1] and in assay [2] was “inactive” throughout. Also, in assay [3], the call was inactive.

Take `Cc1c(NC(C)C)c(=O)n(-c2ccccc2)n1C`: the Potency entry in assay [4] was “inactive”. Moreover, the molecule was called inactive in assay [3].

As for `O=C(O)CNC(=O)c1ccccc1I`, the Potency entry in assay [1] and in assay [2] was “inactive” in each case. Besides, in assay [3], the result was inactive.

With `NS(=O)(=O)c1cc(-c2nn[nH]n2)c(NCc2cccs2)cc1Cl`, the Potency entry in assay [1] and in assay [2] was “inactive” throughout. In addition, the molecule was called inactive in assay [3].

Regarding `CC(C)CCOC(=O)c1ccc(N(C)C)cc1`, the Potency in assay [4] is 6.42 µM (active). Further, the result in assay [3] was inactive.

Turning to `COc1ccc(Cc2cnc(N)nc2N)cc1OC`, the Potency result in assay [1] and in assay [2] was “inactive” each time. For the same molecule, the call in assay [3] was inactive.

On to `CCN1CC(CCN2CCOCC2)C(c2ccccc2)(c2ccccc2)C1=O` (stereo unspecified), for which the Potency entry in assay [1] and in assay [2] was “inactive” throughout. The molecule was classed as inactive in assay [3].

Turning to `Cc1cc(OI)c(C(C)C)cc1-c1cc(C(C)C)c(OI)cc1C`, the Potency result in assay [1] and in assay [2] was “inactive” each time. Further, the molecule was classed as inactive in assay [3].

Consider `CC(=O)Nc1ccc(OCCOCCOc2ccc(NC(C)=O)cc2)cc1`, for which, in assay [4], the Potency entry was “inactive”. For the same molecule, the molecule was classed as inactive in assay [3].

As to `NC(=O)CCCCC1CCSS1` (stereo unspecified), the Potency result in assay [1] and in assay [2] was “inactive” each time. For the same molecule, the call in assay [3] was inactive.

Take `CN(C(=O)c1c(O)c2ccccc2n(C)c1=O)c1ccccc1`: the Potency result in assay [1] and in assay [2] was “inactive” throughout. Further, in assay [3], the call was inactive.

Consider `CC(=O)NCc1c(I)c(NC(C)=O)c(I)c(C(=O)O)c1I`, for which the Potency entry in assay [4] and in assay [2] was “inactive” each time. Besides, the call in assay [3] was inactive.

On to `O=C(/C=C/c1ccccc1)OCc1ccccc1`, for which the molecule was called inactive in assay [3].

Regarding `O=C1CC[C@@H](C(=O)O)N1`, the Potency entry in assay [4] and in assay [2] was “inactive” throughout. For the same molecule, the call in assay [3] was inactive.

As to `C[N+](C)(C)CC[N+]1(C)Cc2c(Cl)c(Cl)c(Cl)c(Cl)c2C1`, the Potency entry in assay [4] and in assay [2] was “inactive” each time. In assay [3], the molecule was called inactive.

For the molecule `CCOc1ccc(C(=O)OCCN(CC)CC)cc1`, the Potency result in assay [4] and in assay [2] was “inactive” throughout. Moreover, in assay [3], the molecule was classed as inactive.

Turning to `CC(CSC(=O)c1ccccc1)C(=O)N1C[C@@H](Sc2ccccc2)C[C@H]1C(=O)O` (stereo partly specified), in assay [3], the result was inactive. In assay [2], the Potency result was “inactive”.

With `COc1cc(C(=O)NCCCCCC(=O)O)cc(OC)c1OC`, the Potency entry in assay [4] and in assay [2] was “inactive” each time. Besides, in assay [3], the outcome was inactive.

Turning to `NCc1ccc(S(N)(=O)=O)cc1`, the Potency result in assay [4] and in assay [2] was “inactive” in each case. The outcome in assay [3] was inactive.

Regarding `NC(=O)CC[C@@H](N)C(=O)O`, the Potency entry in assay [4] and in assay [2] was “inactive” in each case. In addition, the outcome in assay [3] was inactive.

Turning to `Cn1c([N+](=O)[O-])cnc1COC(N)=O`, the outcome in assay [3] was inactive. In assay [2], the Potency result is “inactive”.

`CNc1c2c(nn1C)CCCC2`: the Potency result in assay [4] and in assay [2] was “inactive” throughout. In addition, in assay [3], the result was inactive.

Consider `Cc1c(NC(=O)c2cccnc2)c(=O)n(-c2ccccc2)n1C`, for which the Potency result in assay [4] and in assay [2] was “inactive” in each case. Besides, in assay [3], the call was inactive.

As to `CC(N)CCCC(C)(C)O` (stereo unspecified), the Potency result in assay [4] and in assay [2] was “inactive” each time. Further, the call in assay [3] was inactive.

As to `O=C(O)COC(=O)Cc1ccccc1Nc1c(Cl)cccc1Cl`, the Potency entry in assay [4] and in assay [2] was “inactive” each time. For the same molecule, the result in assay [3] was inactive.

In the case of `O=C(O)CCC(=O)O`, the Potency entry in assay [4] and in assay [2] was “inactive” throughout. Also, the outcome in assay [3] was inactive.

Take `Nc1ccncc1N`: the Potency entry in assay [4] and in assay [2] was “inactive” each time. Moreover, in assay [3], the result was inactive.

For `COc1cc(O)cc(O)c1`, the Potency result in assay [4] was “inactive”. Also, the result in assay [3] was inactive.

With `Cc1cccc(C)c1NC(=O)CC12CCCN1CCC2`, the Potency entry in assay [4] and in assay [2] was “inactive” in each case. In addition, the result in assay [3] was inactive.

As for `Cc1c(I)c(=O)n(-c2ccccc2)n1C`, the Potency result in assay [4] was “inactive”. Besides, the outcome in assay [3] was inactive.

As for `CCS(=O)(=O)CCn1c([N+](=O)[O-])cnc1C`, in assay [3], the result was inactive. For the same molecule, the Potency entry in assay [2] is “inactive”.

On to `CCCCCCCCCCC(CO)CCCCCCCC` (stereo unspecified), for which the Potency result in assay [4] and in assay [2] was “inactive” throughout. In assay [3], the molecule was classed as inactive.

As to `NC(N)=NCCN1CCCCCCC1`, the Potency result in assay [4] and in assay [2] was “inactive” each time. Also, the outcome in assay [3] was inactive.

On to `CC1CCN(CCCC(=O)c2ccc(F)cc2)CC1`, for which the Potency result in assay [4] and in assay [2] was “inactive” in each case.

As for `O=C(CCBr)N1CCN(C(=O)CCBr)CC1`, the Potency result in assay [4] and in assay [2] was “inactive” throughout. For the same molecule, the result in assay [3] was inactive.

In the case of `Cc1ccccc1N=Nc1ccc(N=Nc2c(O)ccc3ccccc23)c(C)c1`, in assay [3], the outcome was inactive. In assay [2], the Potency result is “inactive”.

Take `Cc1cc(NC(=O)C2=C(O)c3ccccc3S(=O)(=O)N2C)no1`: the Potency result in assay [4] and in assay [2] was “inactive” throughout. For the same molecule, in assay [3], the result was inactive.

`O=C(NCN1CCOCC1)c1cnccn1`: the Potency result in assay [4] and in assay [2] was “inactive” each time. Further, the molecule was classed as inactive in assay [3].

On to `NC(N)=NS(=O)(=O)c1ccc(N)cc1`, for which the Potency entry in assay [4] and in assay [2] was “inactive” each time.

In the case of `O=C(O)c1ccccc1C(=O)Nc1ccc(S(=O)(=O)Nc2nccs2)cc1`, in assay [3], the molecule was classed as inactive. Besides, the Potency entry in assay [2] was “inactive”.

Consider `OCC(O)CS` (stereo unspecified), for which the outcome in assay [3] was inactive.

As for `NS(=O)(=O)c1ccc(C(=O)O)cc1`, in assay [2], the Potency entry is “inactive”.

On to `Cc1cc(-n2nc3ccc(Cl)cc3n2)c(O)c(C(C)(C)C)c1`, for which the Potency result in assay [4] and in assay [2] was “inactive” each time. In assay [3], the outcome was inactive.

For the molecule `CCN(CC)CC1CCCCN1CC(=O)N1c2ccccc2C(=O)Nc2cccnc21` (stereo unspecified), the Potency entry in assay [4] and in assay [2] was “inactive” in each case. In addition, the molecule was called inactive in assay [3].

`CCCCCCCCCCCCCCCCC(C(=O)O)C(O)(CC(=O)O)C(=O)O` (stereo unspecified): in assay [3], the molecule was classed as inactive. The Potency result in assay [2] was “inactive”.

`CCN(CC)CCOC(=O)C(c1ccccc1)c1ccccc1`: the result in assay [3] was inactive.

On to `N[C@@H](Cc1ccc(O)cc1)C(=O)O`, for which the Potency result in assay [4] and in assay [2] was “inactive” each time. Besides, the outcome in assay [3] was inactive.
